Assay in all cases: NCI-60 one-dose screen, 48 h (100 = growth as untreated, 0 = no growth, -100 = all killed)
Common to all, as to settings: 10 µM unless noted

In test [1] the test system is DU-145 prostate.
Test [2] has as its system K-562 leukemia.
The test system of test [3] is MALME-3M melanoma.
For test [4], the system named is MDA-MB-231 breast.
Test [5] concerns RXF 393 renal.
The subject of test [6] is SF-268 CNS.
Test [7] concerns SF-295 CNS.
The subject of test [8] is SF-539 CNS.
Test [9] deals with UACC-257 melanoma.
Test [10] has as its system M14 melanoma.

Values joined by “and” are separate entries in the source; they are usually repeats but may differ in a detail not shown here. Equal entries are not always repeated. Compounds without any hit were thinned out: in the full panel of roughly 83,000, 20% have a hit.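 Testing used 96-well plates and a 48-hour single-concentration exposure. Example: -40 means 40% of the starting cells died.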 More than one record can exist for a structure, and the calls need not agree. Active and inactive are the calls of the source. Rule for the calls: active = growth percent below 10; inactive = the rest.

For the molecule `CC(C)(C)c1ccc(O)c(CNC2CCCCC2)c1`, the growth is 130% (inactive) and 108% (inactive) in test [1]; 48.7% (inactive) and 75.4% (inactive) in [2]; 115% (inactive) and 97.9% (inactive) in test [3]; 101% (inactive) and 97.2% (inactive) in test [4]; 96.5% (inactive) and 59.5% (inactive) in test [5]; 114% (inactive) and 96.8% (inactive) in test [6]. Moreover, the growth in test [7] was 104% (inactive); in test [8], 114% (inactive) and 95.6% (inactive); in test [9] it was 108% (inactive) and 95.2% (inactive); in test [10] it was 87.1% (inactive) and 101% (inactive).
In the case of `COc1cc2nc(N3CCN(C(=O)C4COc5ccccc5O4)CC3)nc(N)c2cc1OC` (stereo not given), the growth in [1] was 102% (inactive) and 106% (inactive); in test [2], 93.3% (inactive) and 96.7% (inactive); in [3], 113% (inactive) and 83.2% (inactive) and 95.6% (inactive); in test [4], 76.3% (inactive) and 86.2% (inactive) and 100% (inactive); in test [5], 86.4% (inactive) and 83.4% (inactive) and 109% (inactive); in test [6], 100% (inactive) and 89.5% (inactive) and 98.6% (inactive). The growth was 108% (inactive) and 71.1% (inactive) and 101% (inactive) in test [7]; 115% (inactive) and 89.9% (inactive) and 102% (inactive) in test [8]; 101% (inactive) and 106% (inactive) in [9]; 104% (inactive) and 96.4% (inactive) and 96.3% (inactive) in [10].
On to `Oc1ccccc1C=NCC1CCC(CN=Cc2ccccc2O)CC1` (stereo not given), for which the growth in test [1] was 3.17% (active); in test [2], 99.4% (inactive); in [3] it was 113% (inactive); in test [4] it was 101% (inactive); in test [5], 76.4% (inactive); in test [6], 93.9% (inactive). Further, the growth was 71.6% (inactive) in test [7], 100% (inactive) in test [8], 102% (inactive) in test [9] and 98.8% (inactive) in test [10].
On to `O=C(/C=C\c1ccnc2ccccc12)c1ccc([N+](=O)[O-])cc1`, for which the growth was 101% (inactive) and 96% (inactive) in test [1]; 55.1% (inactive) and 8.08% (active) in [2]; 101% (inactive) and 85.5% (inactive) in test [3]; 84.1% (inactive) and 93.2% (inactive) in test [4]; 107% (inactive) and 75.7% (inactive) in test [5]; 105% (inactive) and 91.6% (inactive) in test [6]. Moreover, the growth in [7] is 82.6% (inactive); in test [8] it was 85.2% (inactive); in test [9], 90% (inactive) and 65.8% (inactive); in [10], 90.7% (inactive) and 79.5% (inactive).
As to `Oc1c(Cl)cc(Cl)cc1Sc1cc(Cl)cc(Cl)c1O`, the growth is 75.6% (inactive) and 29.3% (inactive) and 94.6% (inactive) in [1]; 18% (inactive) and 8.54% (active) and 41% (inactive) in [2]; 10.7% (inactive) and 11.3% (inactive) and 82.2% (inactive) in [3]; 84.2% (inactive) and -21.8% (active) and 79.6% (inactive) in test [4]; 91.3% (inactive) and 16.1% (inactive) and 87.9% (inactive) in test [5]; 33.2% (inactive) and 21.9% (inactive) and 72.1% (inactive) in [6]. Also, the growth in test [7] was 18.6% (inactive) and 15.7% (inactive) and 75.4% (inactive); in test [8] it was 25.8% (inactive) and 93.6% (inactive); in test [9], 56% (inactive) and -16.2% (active) and 77.3% (inactive); in test [10], 69.1% (inactive) and 35% (inactive) and 105% (inactive).
Turning to `COc1ccc(Cn2c(NCCN=C(N)N)nc(=O)n(Cc3ccc(F)cc3)c2=O)cc1`, the growth in [1] is 104% (inactive) and 115% (inactive); in test [2], 89.6% (inactive) and 94% (inactive); in test [3] it was 91.7% (inactive) and 91.1% (inactive); in test [4], 107% (inactive) and 103% (inactive); in test [5] it was 95.5% (inactive) and 109% (inactive); in test [6], 61.8% (inactive) and 52.5% (inactive). Besides, the growth in test [7] was 102% (inactive); in test [8], 102% (inactive) and 89.7% (inactive); in test [9], 89.4% (inactive) and 101% (inactive); in test [10], 97.9% (inactive) and 100% (inactive).
On to `CCOC(=O)Nc1ccc2c(c1)/C(=N\NC(N)=S)c1ccccc1-2`, for which the growth was 64.1% (inactive) and 84.3% (inactive) in [1]; 33.9% (inactive) in test [2]; 89.4% (inactive) in [3]; 32.7% (inactive) and 47.6% (inactive) in test [4]; 8.9% (active) and 12.6% (inactive) in [5]; 78.6% (inactive) and 85.7% (inactive) in [6]. Also, the growth in test [7] was 3.9% (active) and 30% (inactive); in [8], 13.8% (inactive) and 31% (inactive); in test [9], 41.9% (inactive) and 91.3% (inactive); in test [10] it was 42% (inactive) and 61.6% (inactive).
For `CC1=C(/C=C/C(C)=C/C=C/C(C)=C/C=N/NC(=S)NC(=S)N/N=C/C=C(C)/C=C/C=C(C)/C=C/C2=C(C)CCCC2(C)C)C(C)(C)CCC1`, the growth in test [1] is 45.4% (inactive) and 40.3% (inactive); in [2] it was 1.87% (active) and -33.1% (active); in test [3], -42.6% (active) and -41.6% (active); in [4] it was 21.6% (inactive) and -34.1% (active); in [5], -98.2% (active); in [6] it was 30.9% (inactive) and -13% (active). In addition, the growth was 30.3% (inactive) and -7.18% (active) in test [7]; -82.5% (active) and -94.5% (active) in test [8]; 12.7% (inactive) and -28.3% (active) in [9]; -94.8% (active) and -97.5% (active) in test [10].
As for `CC[N+](CC)(CC(=O)Nc1c(C)cccc1C)Cc1ccccc1`, the growth in test [1] was 101% (inactive); in test [2], 94.7% (inactive); in test [3] it was 96.3% (inactive) and 89.9% (inactive); in test [4] it was 75.7% (inactive) and 97.2% (inactive); in test [5] it was 92.8% (inactive) and 106% (inactive); in [6] it was 91.9% (inactive) and 104% (inactive). In addition, the growth in test [7] is 104% (inactive) and 101% (inactive); in test [8] it was 111% (inactive) and 102% (inactive); in [9] it was 92.2% (inactive); in test [10] it was 95.3% (inactive) and 100% (inactive).
For the molecule `Cc1n[nH]c(=O)n(/N=C\c2c[nH]c3ccccc23)c1=O`, the growth in [1] is 118% (inactive); in test [2] it was 93.7% (inactive); in [3] it was 97% (inactive); in test [4] it was 123% (inactive); in test [5], 96.3% (inactive); in test [6], 99.6% (inactive). For the same molecule, the growth in [7] is 102% (inactive); in [8], 104% (inactive); in test [9], 104% (inactive); in test [10] it was 121% (inactive).
On to `O=c1c2ccccc2nc2n1Cc1nc3ccccc3c(=O)n1C2`, for which the growth was 96.4% (inactive) and 102% (inactive) in test [1]; 107% (inactive) and 62.5% (inactive) in test [2]; 80.1% (inactive) and 108% (inactive) in test [3]; 99.2% (inactive) and 105% (inactive) in [4]; 107% (inactive) and 108% (inactive) in test [5]; 87.5% (inactive) and 103% (inactive) in test [6]. Moreover, the growth in test [7] is 105% (inactive) and 112% (inactive); in test [8], 99% (inactive) and 102% (inactive); in [9], 98.3% (inactive) and 112% (inactive); in test [10] it was 89.3% (inactive) and 94.1% (inactive).
With `Cc1cc(O)c(C(C)C)cc1N`, the growth in test [1] was 115% (inactive) and 116% (inactive); in [2] it was 113% (inactive) and 101% (inactive); in [3], 113% (inactive) and 112% (inactive); in test [4], 103% (inactive) and 92.3% (inactive); in test [5], 119% (inactive) and 115% (inactive); in test [6], 102% (inactive) and 120% (inactive). Further, the growth is 104% (inactive) and 99% (inactive) in test [7]; 101% (inactive) and 95.6% (inactive) in test [8]; 107% (inactive) and 111% (inactive) in [9]; 108% (inactive) and 112% (inactive) in test [10].
With `N#C/C(=C/c1c(O)ccc2ccccc12)C(N)=O`, the growth in test [1] was 104% (inactive); in test [2] it was 97.4% (inactive); in test [3] it was 99.4% (inactive); in [4], 86.4% (inactive); in test [5] it was 98.3% (inactive); in test [6], 95.4% (inactive). For the same molecule, the growth in test [7] was 91.2% (inactive); in test [8], 102% (inactive); in [9], 106% (inactive); in test [10], 94.5% (inactive).
With `CN1CCN(c2ccc3nc(-c4c(N)c5c(F)cccc5[nH]c4=O)[nH]c3c2)CC1`, the growth was 33.5% (inactive) and 29.3% (inactive) in test [1]; -26.6% (active) and -24.4% (active) in test [2]; 7.87% (active) and -13.5% (active) in [3]; 42.4% (inactive) and 52.5% (inactive) in test [4]; -1.36% (active) and 26.3% (inactive) in [5]; 44.7% (inactive) and 48.9% (inactive) in [6]. The growth in test [7] is 56.6% (inactive) and 71.6% (inactive); in test [8], 6.28% (active) and 11.5% (inactive); in [9] it was -59.4% (active) and -18.1% (active); in test [10], -25.3% (active) and 2.34% (active).
For the molecule `CCN(CC)C(=S)SSC(=S)N(CC)CC`, the growth in test [1] is 83.4% (inactive) and 109% (inactive); in [2] it was 54.6% (inactive) and 80.5% (inactive); in test [3] it was 61.2% (inactive) and 113% (inactive); in test [4] it was 81.6% (inactive) and 102% (inactive); in test [5], 105% (inactive) and 131% (inactive); in [6], 88.1% (inactive) and 95.7% (inactive). Further, the growth in [7] is 78.5% (inactive) and 103% (inactive); in [8], 91.5% (inactive) and 92.8% (inactive); in test [9], 69.7% (inactive) and 69.5% (inactive); in [10] it was 66.8% (inactive) and 92.4% (inactive).
